Measurements reported in PubChem BioAssay AID1159580 (chemical genetic matrix, 2015).
Where “and” joins values, the source holds several entries; their conditions need not be identical. Identical values can stand only once. Screen size: about 5,500 compounds; about 2,000 (36%) were called active. Not shown: some 18% with an inconclusive outcome. Rule as the data show it: active = normalized growth mostly below about 0.91 (no sharp cut-off); inconclusive = no clear call, values can overlap the other calls; inactive = mostly above about 0.92. This is one part of the list.

Test: chemical genetic growth profiling, strain panel (AID 1159580);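 also: tested at 20 µM; growth read once vehicle control cultures reached saturation at 30 °C; 1 = growth at the plate median or of vehicle wells; lower values mean less growth of the strain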
Settings: S. cerevisiae deletion strains, growth OD

Measured: normalized growth

CN(C)CCN(Cc1cccs1)c1ccccn1
inactive: locus YAL021C, strain ccr4, stronger effect = lower value 1 | locus YAL026C, strain drs2, stronger effect = lower value 1.01 | locus YAL030W, strain snc1, stronger effect = lower value 1 | locus YAL040C, strain CLN3, stronger effect = lower value 1.02 | locus YBL061C, strain skt5, stronger effect = lower value 1 | locus YBR009C, strain hhf1, stronger effect = lower value 0.996 | locus YBR021W, strain FUR4, stronger effect = lower value 1.01 | locus YBR023C, strain chs3, stronger effect = lower value 1.01 | locus YBR171W, strain sec66, stronger effect = lower value 1.01 | locus YBR229C, strain ROT2, stronger effect = lower value 1 | locus YBR231C, strain swc5, stronger effect = lower value 1.01 | locus YBR279W, strain paf1, stronger effect = lower value 1 | locus YCL011C, strain gbp2, stronger effect = lower value 1.01 | locus YCL016C, strain dcc1, stronger effect = lower value 1.01 | locus YCL029C, strain bik1, stronger effect = lower value 1.02 | locus YCL061C, strain MRC1 (second series), stronger effect = lower value 1.01 | locus YCL061C, strain MRC1, stronger effect = lower value 1.01 | locus YCL069W, strain vba3, stronger effect = lower value 1.01 | locus YCR088W, strain abp1, stronger effect = lower value 1.01 | locus YDL005C, strain med2, stronger effect = lower value 1.01 | locus YDL035C, strain GPR1, stronger effect = lower value 1 | locus YDL040C, strain nat1, stronger effect = lower value 1.01 | locus YDL074C, strain BRE1, stronger effect = lower value 0.974 | locus YDL101C, strain DUN1, stronger effect = lower value 0.99 | locus YDL134C, strain PPH21, stronger effect = lower value 1.02 | locus YDL185W, strain tfp1, stronger effect = lower value 1.02 | locus YDL192W, strain arf1, stronger effect = lower value 1.01 | locus YDR001C, strain nth1, stronger effect = lower value 1.01 | locus YDR069C, strain doa4, stronger effect = lower value 1 | locus YDR101C, strain arx1, stronger effect = lower value 0.957 | locus YDR137W, strain rgp1, stronger effect = lower value 1.03 | locus YDR150W, strain NUM1, stronger effect = lower value 1.02 | locus YDR159W, strain sac3, stronger effect = lower value 1.01 | locus YDR162C, strain NBP2, stronger effect = lower value 1.01 | locus YDR195W, strain ref2 0.999 | locus YDR297W, strain sur2, stronger effect = lower value 0.999 | locus YDR318W, strain mcm21, stronger effect = lower value 1.02 | locus YDR334W, strain swr1, stronger effect = lower value 1.02 | locus YDR335W, strain msn5, stronger effect = lower value 1.01 | locus YDR363W, strain ESC2, stronger effect = lower value 0.986 | locus YDR388W, stronger effect = lower value 1.02 | locus YDR392W, strain spt3, stronger effect = lower value 1.01 | locus YDR502C, strain sam2, stronger effect = lower value 1 | locus YEL003W, strain gim4, stronger effect = lower value 1.01 | locus YEL037C, strain rad23, stronger effect = lower value 1.01 | locus YEL061C, strain CIN8 (second series), stronger effect = lower value 1.01 | locus YEL061C, strain CIN8, stronger effect = lower value 1 | locus YER002W, strain NOP16, stronger effect = lower value 1.01 | locus YER015W, strain faa2, stronger effect = lower value 1 | locus YER016W, strain bim1, stronger effect = lower value 1.01 | locus YER110C, stronger effect = lower value 1.01 | locus YER111C, strain swi4, stronger effect = lower value 1.02 | locus YER155C, strain BEM2 (second series), stronger effect = lower value 1.01 | locus YER155C, strain BEM2, stronger effect = lower value 1.01 | locus YER167W, strain BCK2, stronger effect = lower value 1.01 | locus YFR010W, strain ubp6, stronger effect = lower value 1.01 | locus YGL078C, strain dbp3, stronger effect = lower value 1.01 | locus YGL086W, strain mad1, stronger effect = lower value 0.982 | locus YGL167C, strain pmr1, stronger effect = lower value 1.01 | locus YGL173C, strain kem1, stronger effect = lower value 1.01 | locus YGL227W, strain vid30, stronger effect = lower value 1.01 | locus YGL240W, strain doc1, stronger effect = lower value 1.02 | locus YGL248W, strain PDE1, stronger effect = lower value 0.993 | locus YGL253W, strain hxk2, stronger effect = lower value 1.02 | locus YGR078C, strain PAC10, stronger effect = lower value 1.01 | locus YGR135W, strain pre9, stronger effect = lower value 1.05 | locus YGR229C, strain SMI1, stronger effect = lower value 0.996 | locus YGR252W, strain gcn5, stronger effect = lower value 1.07 | locus YHR013C, strain ard1, stronger effect = lower value 0.993 | locus YHR027C, strain rpn1, stronger effect = lower value 1 | locus YHR030C, strain SLT2, stronger effect = lower value 1.01 and 0.934 | locus YHR079C, strain IRE1 (second series), stronger effect = lower value 1.01 | locus YHR079C, strain IRE1, stronger effect = lower value 0.98 | locus YHR094C, strain hxt1, stronger effect = lower value 1.01 | locus YHR129C, strain ARP1, stronger effect = lower value 1.01 | locus YHR142W, strain chs7, stronger effect = lower value 1.01 | locus YHR200W, strain rpn10, stronger effect = lower value 1.01 | locus YIL066C, strain RNR3, stronger effect = lower value 1.01 | locus YIL073C, strain SPO22, stronger effect = lower value 1.07 | locus YIL125W, strain kgd1, stronger effect = lower value 0.993 | locus YIR030C, strain dcg1, stronger effect = lower value 1.01 | locus YJL092W, strain hpr5, stronger effect = lower value 1 | locus YJL095W, strain BCK1 (second series), stronger effect = lower value 1.01 | locus YJL095W, strain BCK1, stronger effect = lower value 0.993 and 0.95 | locus YJL115W, strain asf1, stronger effect = lower value 1.03 | locus YJL129C, strain trk1, stronger effect = lower value 1 | locus YJL134W, strain LCB3, stronger effect = lower value 1.01 | locus YJL154C, strain vps35, stronger effect = lower value 1.01 | locus YJL164C, strain tpk1, stronger effect = lower value 1 | locus YJL166W, strain qcr8, stronger effect = lower value 1 | locus YJL168C, strain set2, stronger effect = lower value 1.01 | locus YJL187C, strain SWE1 (second series), stronger effect = lower value 0.998 | locus YJL187C, strain SWE1, stronger effect = lower value 1 | locus YJR043C, strain POL32, stronger effect = lower value 1.01
